{
  "source": "the supplement of paper PMC6555819",
  "data": [
    {"tested_on": "VDR:RXRa (NR concentration 270 nM, RXRa partner concentration 90 nM)", "test": "PBM binding z-score (relative to random genomic background probes); higher = stronger binding; sequences stand for … in GC…GCGATTGACAGCGTAGAATGAAGG", "experimental": "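Protein-binding microarray (Agilent 4x180K custom design, double-stranded 60-nt probes: 5' GC cap, 34-nt variable region, 24-nt constant primer region; full probe sequence given). Purified or IVT nuclear receptor:RXRα heterodimers (3:1 NR:RXRα, mostly 270:90 nM) or homodimers were incubated for 1 h in PBS with 2% milk and no ligand, then detected with Alexa488 antibodies. Fluorescence from o1-orientation probes (~5 replicates averaged) was converted to z-scores against 500 random hg19 background probes. Variable regions are seed direct-repeat (DR0–DR5) sites, all their single-nucleotide variants and half-site ablations.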", "values": [
      {"sequence": "ATAGCAAGGTGATCGTGAGGTCGTTGATACTAAC", "PBM binding z-score": 2.94},
      {"sequence": "AGAACGAGGGCAATGAGTTGATAGGACGGGTGGC", "PBM binding z-score": 5.22},
      {"sequence": "CCTATTTGTTGACCATAAGGGCAACCGAAGCTCG", "PBM binding z-score": 1.09},
      {"sequence": "GTACCAAGCTGAATAGGTCGTTGATGAGTAGGCG", "PBM binding z-score": -0.239},
      {"sequence": "CGAACTAGGTCAGAACAGGACAGTGTAGGATGAT", "PBM binding z-score": 0.86},
      {"sequence": "GTACCAGGGTGAATAGGTCGTTGATGAGTAGGCG", "PBM binding z-score": 1},
      {"sequence": "CCGACTGGGGCCAGGTTACCATAACGCACAGCCA", "PBM binding z-score": -0.248},
      {"sequence": "TCGAGTAGGTTACCATTGGGGCATTCAGCTTTCT", "PBM binding z-score": 0.0183},
      {"sequence": "AGAATGAGGTTAAGATCAAGGAAACAGAATACAT", "PBM binding z-score": 1.09},
      {"sequence": "CGAACTAGGTCATTAACAGGACAGTGAATAGTAA", "PBM binding z-score": 1.77},
      {"sequence": "GCTTGTAGATCAAGGTTAAGCAAGACTAAGCTAA", "PBM binding z-score": 0.0624},
      {"sequence": "ATCGAAAGATCGAGGTGAGTATAGAGAAAGGGAA", "PBM binding z-score": -0.327},
      {"sequence": "TAGCCTAGGTCATGGGCCCGTATACCACGCGAAC", "PBM binding z-score": 2.07},
      {"sequence": "TGAATAAGGTTAAAGATCAGGGAACGTGGCGTCG", "PBM binding z-score": 1.37},
      {"sequence": "CCTCCTGGGCCACGAAAGGTCATTGATTCAGTGA", "PBM binding z-score": 4.04},
      {"sequence": "TCGAGTAGGTTAGTCGGGGCATACAGCCAACATA", "PBM binding z-score": 1.74},
      {"sequence": "CCTACTGGGCCATCAGGTCATGGATATCAACGTT", "PBM binding z-score": 1.54},
      {"sequence": "ATCGAAAGGGCGACGAGGTGAGTATACACCGTTT", "PBM binding z-score": 1.32},
      {"sequence": "CGTACTGGGCCATTCAGAGGTCATTGATCATATG", "PBM binding z-score": 4.27},
      {"sequence": "CGAACGAGGACATGAGTTGATAGCAAATGCCGAT", "PBM binding z-score": 0.112},
      {"sequence": "CGTCCAAGGTCAGACAGGTCAGTGAATGCCGAGT", "PBM binding z-score": 5.82},
      {"sequence": "AGTCAAAGTTCACTAGGTAATGTAAGATTCAGCT", "PBM binding z-score": 3.84},
      {"sequence": "AATACACGGTCATCGTAGGCCAGAGTACGCACAG", "PBM binding z-score": 0.576},
      {"sequence": "CCGACTGGGGCATAAAGGTTACCATACCATCCGG", "PBM binding z-score": 1.4},
      {"sequence": "AGAACGAGGGCAATGAGTTGATAGTACGGGTGGC", "PBM binding z-score": 5.53},
      {"sequence": "AATACAGGCTCACTAGGCCAGAGTAGGTACGAAT", "PBM binding z-score": -0.46},
      {"sequence": "CCTACTGGGCCATTCAGAGGTCATTAATCATATG", "PBM binding z-score": 3.64},
      {"sequence": "ACTCGGAGAACAAAGGTCAGAGCTACGCCAGTGA", "PBM binding z-score": 2.77},
      {"sequence": "TAGCCTAGGTCATGCGGGCCACTATAGTGTCGGC", "PBM binding z-score": 3.58},
      {"sequence": "CCTACTGCGCCACGAAAGGTCATTGATTCAGTGA", "PBM binding z-score": 4.08},
      {"sequence": "ATCTCTAGGTAACCAAGTTCCGTGAATGCCGAAC", "PBM binding z-score": 0.306},
      {"sequence": "TCATATAGGTCAATGCTAGGTGAAAGTCCGATCT", "PBM binding z-score": 2.9},
      {"sequence": "CCAACTGGGGCAAGGTTACCATAACGCACAGCCA", "PBM binding z-score": 0.166},
      {"sequence": "TCTTGTAGATCAAGCAGCTTAAGAAAGCCTGAGT", "PBM binding z-score": 0.0668},
      {"sequence": "ATCGAAATGTCGAGGTGAGTATAGAGAAAGGGAA", "PBM binding z-score": -0.253},
      {"sequence": "GGAACGAGGGCAATTTGATAGCAGAGTTTGATGG", "PBM binding z-score": 0.368},
      {"sequence": "TCCATTAGTTGATTAGGGCAACCGAAACAGCGGA", "PBM binding z-score": 0.545},
      {"sequence": "CGTCAAAGTTCAGCTAAGGTAACGTAAAGCACGC", "PBM binding z-score": 3.33},
      {"sequence": "GTACCTAGGTGAATAGGTCGTTGATGAGTAGGCG", "PBM binding z-score": 0.549},
      {"sequence": "CGTACGAGGGCATGAGTTGATAGCAAATGCCGAT", "PBM binding z-score": 1.36}
    ]}
  ]
}
